Experimental data reported in ChEMBL document CHEMBL4888484, “Replenishing the malaria drug discovery pipeline: Screening and hit evaluation of the MMV Hit Generation Library 1 (HGL1) against asexual blood stage Plasmodium falciparum ,using a nano luciferase reporter read-out” (2022).
Out of some 150,000 compounds screened, about 540 (0.36%) showed an effect of 50% or more. For the sample, strong results were picked, then their nearest neighbours and some compounds at random.

test system: Plasmodium falciparum; assay: Primary screen in NF54 nanoGlo assay, in single point, at 2uM, 72h; a lower Z score goes with more inhibition; type: functional, Erythrocyte; conditions: timepoint 72 hour

Structure (SMILES)	% Inhibition	Z score
CC(=O)Nc1c(-c2ccc(F)cc2)c(C)nn1-c1ccc(C(=O)Nc2nc(C)cs2)cc1	-1%	0.19
CC1(N2CCOCC2)CCN(c2ncc(C(F)(F)F)s2)CC1	-5%	0.84
O=C(CCc1cccc(Cl)c1)N1CC[C@H](N2CCc3ccccc3C2)C1	-5%	0.72
Oc1ccccc1-c1cnc(C(F)(F)F)s1	93%	-17.09
CCn1c(-n2nc(C)nc2[C@H]2CCS(=O)(=O)C2)nc2ccccc21	4%	-0.76
Cc1cc(C(=O)NCc2ccncc2)c(=O)n(C)c1C	-11%	1.52
CN1CCC(N2CCN(Cc3ccc4cc(O)ccc4c3)CC2)CC1	90%	-8.27
Cc1cc(N2CCOC[C@@H](O)C2)nc(Nc2cccc(O)c2)n1	-4%	0.39
COc1ccc(OC)c([C@@H]2CCCN2c2nnc(-c3ccccn3)s2)c1	-13%	2.07
O=C(c1ccccc1C(F)(F)F)N1CC2(CCOC2)C1	5%	-0.56
O=S(=O)(c1ccccc1)N1CCC(OCCOc2cccnc2)CC1	-7%	1.14
Cc1c(C(=O)O)nn(-c2ccc(F)cc2)c1Oc1ccc(NC(=O)CC(C)C)cc1S(=O)(=O)NCC(C)C	-16%	1.93
CCOC(=O)c1c(-c2ccccc2)n(C)c2cc(-c3cccnc3)c(O)cc12	9%	-1.7
O=C1CCC(C(=O)N2CCC[C@H]2c2ccncc2)=NN1c1ccccc1	67%	1.73
O=C(Nc1ccc(Cl)cn1)c1cccc2ccccc12	-6%	1.15
CCN1CCN(C2CCN(Cc3c[nH]c4ccccc34)CC2)CC1	5%	-0.83
O=C(Nc1[nH]c(=O)ncc1F)c1cccc2ccccc12	85%	-7.83
CCOc1ccc2c(n1)CCN(C(=O)c1ccsc1)C2	36%	1.41
CC(C)=CC1C(C(=O)N(C)CC2COc3ccccc3O2)C1(C)C (stereo unspecified)	-4%	0.45
Oc1ccc2ncccc2c1[C@@H](Nc1ccccn1)c1cccc(Cl)c1	34%	-3.9
COc1cc2ncc3c(-c4ccc(C)c(C)c4)n[nH]c3c2cc1OC	51%	-4.04
Cc1ccc(S(=O)(=O)c2c(NS(=O)(=O)c3ccc(F)cc3)n(CCc3ccccc3)c3nc4ccccc4nc23)cc1	98%	-8.73

Structure (SMILES)	% Inhibition	Z score
O=C1NCCN1CCN1CCc2[nH]ncc2C1	-10%	1.34
C[C@H](Nc1nc2nonc2n2nnnc12)c1ccccc1	27%	-3.54
Cc1ccc([C@H]2C(=O)N(C3CCC(C)CC3)CC(=O)N2C2CCCCCCC2)cc1 (stereo partly specified)	-6%	0.82
COc1ccc(CCNC(=O)N2CC=C(C(F)(F)F)CC2)cc1F	6%	-1.17
CN1C(=O)CCC12CCN(S(=O)(=O)Cc1ccc(Cl)cc1F)CC2	-3%	0.59
COc1ccc(CCNc2nc(-c3ccc(OC)cc3)c3c(N)n(-c4ccc(OC)cc4)nc3n2)cc1	-13%	2.28
COc1ccc(-n2ncc3c(N)c4c(nc32)CCCC4=O)cc1	56%	-1.02
CCCCCc1nc([C@H](C)N2CCN(C)CC2)n(-c2cc(C)ccn2)n1	-3%	0.42
COc1ccc(-c2cnc3n2CCCC3)cc1	-23%	2.75
CCc1nccc(CN2CCC[C@H](CS(C)(=O)=O)C2)n1	-20%	2.11
Cc1c(C(=O)[C@H](C#N)c2nnc(N3CCOCC3)n2-c2ccccc2)nnn1-c1ccc(F)cc1	-7%	1.18
CC[C@@](C)(CNC(=O)COCc1cccc(OC)c1)N1CCOCC1	-4%	0.5
Cc1noc(C)c1CN1C(=O)NC2(CCCCC2)C1=O	-2%	0.32
c1ccc(C2(c3ccccc3)O[C@@H](c3cccnc3)Nc3ccccc32)cc1	-4%	0.54
O=C(Nc1cccc(CNc2nc3ccccc3o2)c1)c1ccccn1	-13%	1.61
Cn1cc(Br)c2nc[nH]c(=O)c21	-14%	1.39
O=C(c1cnc2ccsc2c1)N1CC2(CCCCC2)C1	-15%	2.61
CC(NC(=O)NC(C)c1ccc(-c2cccnc2)cc1)c1ccncc1 (stereo unspecified)	7%	-1.01
Cc1csc(NC(=O)c2cc(-c3ccccc3)on2)n1	-6%	1.01
COc1ccc(N2CCN(Cc3ccc(-c4ccccc4)cc3)CC2)cc1	5%	-1
O=C(Nc1cc(C(F)(F)F)ccc1N1CCOCC1)c1nn(-c2ccccc2)c(=O)c2ccccc12	-15%	2.63
COc1ccc(CN(Cc2ccco2)C(=O)c2cccc(F)c2)cc1OS(=O)(=O)c1ccc(F)cc1	-33%	2.87

Structure (SMILES)	% Inhibition	Z score
COc1ccc(CN(Cc2nnn(C)n2)C2CCCCC2)cc1OC	-7%	1.05
COc1ccc(OC)c2c(/C=C/c3c[nH]c4ccccc34)ccnc12	-8%	0.9
C[N+]1(CCCC(=O)c2ccc3c(c2)OCCO3)CCC(c2ccccc2)C1 (stereo unspecified)	73%	-8.3
C[C@H](Oc1ccccc1F)c1nnc2n1CCCC2	-9%	1.39
COc1nccc2c(NCc3cn(C(C)(C)C)nn3)cccc12	5%	-1
COc1ccc(Br)cc1NC(=O)N(C)CCCn1ccnc1	8%	-0.86
CC(C)(C)CN1C[C@@H](NC(=O)COc2ccc3c(c2)OCO3)CC1=O	-1%	0.23
Cc1nn2c(-c3ccc(-c4ccccc4)cc3)ccnc2c1Cl	-12%	1.64
CCOc1cc(CNC2CCCC2)cc(Br)c1OCC(=O)Nc1ccccc1OC	-12%	1.42
CC[N+](CC)(CC(=O)OC1CC2CCC1(C)C2(C)C)CC(=O)OC1CC2CCC1(C)C2(C)C (stereo unspecified)	77%	-8.45
Cc1cc(C)c(CNC(=O)c2cnn(C)c2C)c(=O)[nH]1	-9%	1.13
Cc1cn2nc(C(=O)NCCc3ccccc3)cc2c(=O)[nH]1	3%	-0.45
O=C(NCCCn1ccnc1)[C@@H]1Cc2c(ccc3ccccc23)O1	4%	-0.47
Cn1cc(N2C[C@@H](C(=O)NCC=Cc3cccnc3)CCC2=O)cn1	-4%	0.63
Cn1cncc1CCN1CCC[C@H](NC(=O)OC(C)(C)C)C1	-12%	1.84
Cc1cc(C)nc(O[C@H]2CCCN(C(=O)c3cccn(C)c3=O)C2)n1	-2%	0.22
CCN(C(=O)COc1cccc(C)c1)[C@H](c1ccc(C)cc1)c1c[nH]c2ccccc12	6%	-0.77
COc1cc(CNC2CCCCCC2)ccc1OC[C@@H](O)CN1CCCCCC1	1%	-0.22
C[C@@]1(C(=O)N2CCN(c3ccccc3F)CC2)Oc2ccccc2NC1=O	1%	-0.16
c1ccc(-c2nc3c(c(N4Cc5ccccc5C4)n2)CCNC3)nc1	-4%	0.52
Cc1ccc(CCC(=O)NC(c2ccccc2)C(C)C(=O)O)o1 (stereo unspecified)	5%	-0.67
O=C(O)CCC(=O)NC1=NN2C(=NC(c3ccccc3)=C[C@H]2c2ccc(Cl)cc2)N1	-39%	4.56

Structure (SMILES)	% Inhibition	Z score
Nc1nnc(N[C@H]2COc3ccccc32)[nH]1	0%	0.03
O=C1N[C@H]2C[C@@H](C(=O)NC[C@H]3O[C@H](CCOc4ccccc41)CC[C@@H]3O)N(Cc1ccc3c(c1)OCO3)C2	26%	-2.92
Oc1cccc(CN[C@H]2CCCc3occc32)c1Cl	78%	-12.81
CC(C)Cn1cccc(C(=O)Nc2cn(C)nc2-c2ccco2)c1=O	-9%	1.12
Cc1ccc([C@H](C)NC(=O)CCc2ccc3[nH]cnc3c2)cc1	-2%	0.33
CCn1cc(-c2nc(-c3ccccc3C)no2)c(=O)c2cc(F)c(N3CCOCC3)cc21	40%	-3.29
Cc1c([C@@H](NCc2ncccc2O)C(C)C)oc2ccccc12	97%	-8.67
O=C(NC[C@H]1OC[C@@H](NCc2cccnc2)[C@@H]1O)c1ccc(F)cc1	-7%	0.99
O=c1[nH]c(=O)n(S(=O)(=O)c2ccccc2)cc1F	90%	-12.13
Cn1cccc1-c1nc2cc(N)ccc2[nH]1	-3%	0.34
Cc1nnc(OC2Cc3ccccc3C2)s1	-7%	1.07
COc1cccc(CCn2ccnc2C(C)C)c1	-4%	0.93
COc1ccc(C[C@@]2(CCC(=O)N3CCCCC3)CCC(=O)N2)cc1	4%	-0.58
CN(CC(=O)NCc1cccs1)c1nnc(N2CCCC2=O)s1	-2%	0.36
c1c[nH]c(-c2nc(C3CCOCC3)n[nH]2)c1	-6%	1.12
CNc1snc(C)c1C(=O)N1CCN(Cc2ccc(-c3cccc(F)c3)s2)CC1	2%	-0.21
O=C1NC(c2ccc(NC(=O)c3cccc4ccccc34)cc2)(c2ccc(NC(=O)c3cccc4ccccc34)cc2)c2ccccc21	23%	-3.32
CCN(CC)CCN(CC)C(=O)c1cccc(-c2ccc(C)nc2N)c1	-7%	0.71
CCOC[C@H]1CCN(C(=O)C2(O)CN(C(=O)OC(C)(C)C)C2)C1	-4%	0.81
CCCc1cc(-c2nc(-c3ccc(-n4nc(C)cc4N)cc3)no2)n(C)n1	71%	-14.18
CC(C)(C)c1cc(CN2CCN(S(N)(=O)=O)CC2)n[nH]1	72%	-0.86
CN1CCCC[C@@H]1CNC(=O)c1ccc2nc(-c3ccc(F)cc3)cn2c1	-5%	0.91
